Our source for the Percent Effect values is ChEMBL document CHEMBL3988442, “University of Dundee, Small-Polar-MMV Screening Library” (2021).

One test concerns the target T1, Proteasome subunit beta (Trypanosoma cruzi) (UniProt O96673).
T1 sequence (whole entry): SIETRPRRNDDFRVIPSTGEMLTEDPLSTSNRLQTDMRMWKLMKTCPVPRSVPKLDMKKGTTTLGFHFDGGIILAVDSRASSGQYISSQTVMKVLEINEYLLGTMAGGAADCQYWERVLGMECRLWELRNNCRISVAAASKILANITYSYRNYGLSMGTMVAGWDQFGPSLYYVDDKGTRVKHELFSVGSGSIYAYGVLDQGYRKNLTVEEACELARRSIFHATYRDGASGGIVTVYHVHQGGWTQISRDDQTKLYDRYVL
Nature of the test: Trypanosoma cruzi proteasome chymotrypsin-like activity (TcProtChymo) assay. Set-up: scale not given: in the data most compounds retested in dose-response had high values. To be noted: 9.37 µM. The format is functional.
For `CN(Cc1ccsc1)C(=O)c1cccc(S(=O)(=O)NC(C)(C)C)c1`, the Percent Effect was 12%.
Still for that read-out and setting: then `Clc1snnc1CN1CCCCC1Cn1cncn1` (stereo not given), with 13.2%; and `O=C(CC1CC1)N1CCC2(CC1)CN(c1ncccn1)CCO2`, with 5.9%; and `CC(C)c1noc(CCC(=O)NC(C)c2nnc3n2CCCCC3)n1` (stereo not given), with 2.83%.
For `CC1c2ncc(COc3cccnc3)n2CCN1C(=O)Cc1ccco1` (stereo not given), the Percent Effect was found to be 6.84%.
The same measure, in the same setting: then `COc1cccc(CN(C)S(=O)(=O)N2CCOCC2)c1`, with 22.1%; and `Cc1ccc(S(=O)(=O)NC2CNC(=O)C2)cc1C` (stereo not given), with 3.9%.
Same read-out and setting: then `COCC(O)CN(C)C(=O)NC1CCN(Cc2ccccn2)CC1` (stereo not given), with 15.4%.
Same read-out and setting: then `O=C(NCc1ccco1)[C@H]1C[C@H]2OCC[C@H]2N(S(=O)(=O)C2CC2)C1`, with 8.38%; and `Cc1ncsc1CN1C[C@@H](OCC2CC2)[C@H]2OCCC[C@H]21`, with 24.3%; and `COc1ccc(C2Nc3ccccc3C3=NCCCN32)cc1OC` (stereo not given), with -2.91%.
Take `O=C(NC[C@]12COC[C@H]1CN(Cc1nccs1)C2)N1CCCC1`: the Percent Effect was determined as 13.5%.
With `CC(C)c1cc(NC(=O)c2ccc(NC3CC3)nc2)[nH]n1`, the Percent Effect came out at 11.5%.
For the molecule `O=C(c1cnc(C2CC2)s1)N1CCCC(n2cccn2)C1` (stereo not given), the Percent Effect was 1.26%.
Still for that read-out and setting: next, `O=C1N(c2ccc(Br)cc2)Cc2nc(=O)[nH]n21`: 4.44%; `COc1ccc(C(=O)N(Cc2cnn(C)c2)C(C)C)cc1Br`: -1.61%; `CCCc1cc(C(=O)N(C)Cc2cccc3ncccc23)n(C)n1`: 14.6%.
Same read-out and setting: next, `Cc1nc(CN2C[C@@H]3CN(C(=O)C4CC4)C[C@@H]3C2=O)cs1`: 14.9%.
Consider `Cc1ccc(NC(=O)NCCCc2n[nH]c(N)c2C#N)cc1`, for which the Percent Effect came out at 13.5%.
With `CS(=O)(=O)NCC(=O)NC1CCc2nccn2C1` (stereo not given), the Percent Effect came to 12.7%.
Same read-out and setting: next, `CCCN(CC(=O)NC)C(=O)c1ccc(-c2ccsc2)nc1C`: 17.9%.
As for `Cc1ccc(C(=O)N2CCc3c(CNS(C)(=O)=O)cncc3C2)o1`, the Percent Effect is 8.72%.
On the same count and under the same terms, next, `Cc1cnn(CCC(=O)N2CCOC(c3nc(C(C)(C)C)n[nH]3)C2)c1` (stereo not given): 5.26%; `COc1cc(C)nc(N2CCN(C(=O)c3ccccc3C)CC2)n1`: 1.8%; `COCC1CC2(CCN(C(=O)c3cccn3C)CC2)CN1C(C)C` (stereo not given): 0.761%.
The same measure, in the same setting: then `Cc1cc(C(=O)N2C[C@@H]3COC[C@]3(c3nnc(C4CC4)o3)C2)on1`, with 7.52%; and `CCOc1nnc(CN2CCC(N(C)Cc3noc(C)n3)C2)s1` (stereo not given), with 12.4%.
`Cc1cnc(CN(C)C2CCN(CC(=O)Nc3c(C)n[nH]c3C)C2)o1` (stereo not given): the Percent Effect was 6.63%.
The same measure, in the same setting: then `CNC(=O)C1CCN(C(=O)CCn2cccn2)CC1`, with -1.44%.
For `COCCNC(=O)[C@@H]1CC[C@@H]2[C@@H](CCN2Cc2cnn(C)c2)O1`, the Percent Effect amounted to 9.74%.
The same measure, in the same setting: then `Cc1cc(C)n(CC2CCCN2C(=O)CCCc2ccccn2)n1` (stereo not given), with 10.9%.
Consider `Cc1nccc(-c2cccc(NCC(=O)N3CCNC3=O)c2)n1`, for which the Percent Effect was found to be 11.2%.
Same read-out and setting: then `O=C(c1cnco1)N1CCCC(Cc2cccc3ncccc23)C1` (stereo not given), with 8.42%; and `O=C(NCC(=O)N1CCCCC1)c1ccc(Cl)cc1I`, with 10.5%.
Still for that read-out and setting: then `Cc1cncc(C2CCCN(C(=O)c3scnc3C)C2)n1` (stereo not given), with 7.33%; and `COC1CCN(C(=O)Cc2csc(-c3ncccn3)n2)CC1`, with 9.19%.
Turning to `CC(C)Cc1noc(CN2CCOC(Cn3cncn3)C2)n1` (stereo not given), the Percent Effect was 0.718%.
Still for that read-out and setting: then `Cc1nc(C)n(C2CCCN(C(=O)c3ccccc3C)C2)n1` (stereo not given), with 12.5%.
On the same count and under the same terms, then `CCCc1ncc(C(=O)N2CCOC(c3nc(C)n[nH]3)C2)s1` (stereo not given), with 5.66%; and `Cc1ccsc1[C@@H]1CCN(C(=O)c2cc3ccccc3[nH]2)C[C@H]1O`, with 15.3%.

The species entered for the next test is Homo sapiens. Nature of the test: To identify inhibition of the IFN signalling (Jak-Stat) pathway via expression of an eGFP reporter gene under the control of an IFN-stimulated response element (ISRE) containing MxA promoter. The format is functional. Set-up: scale not given: direction of the effect not stated beside the values. Particulars: 30 µM. On the technique in general: A reporter such as luciferase makes a cellular process visible.
As for `CN(Cc1ccsc1)C(=O)c1cccc(S(=O)(=O)NC(C)(C)C)c1`, the Percent Effect worked out at 18.1%.
Same read-out and setting: then `Clc1snnc1CN1CCCCC1Cn1cncn1` (stereo not given), with 5.04%; and `O=C(CC1CC1)N1CCC2(CC1)CN(c1ncccn1)CCO2`, with 9.78%; and `CC(C)c1noc(CCC(=O)NC(C)c2nnc3n2CCCCC3)n1` (stereo not given), with -7.58%.
Same read-out and setting: then `CC1c2ncc(COc3cccnc3)n2CCN1C(=O)Cc1ccco1` (stereo not given), with -8.23%; and `COc1cccc(CN(C)S(=O)(=O)N2CCOCC2)c1`, with 23.5%; and `Cc1ccc(S(=O)(=O)NC2CNC(=O)C2)cc1C` (stereo not given), with -1.25%.
For the molecule `COCC(O)CN(C)C(=O)NC1CCN(Cc2ccccn2)CC1` (stereo not given), the Percent Effect came out at 7.67%.
As to `O=C(NCc1ccco1)[C@H]1C[C@H]2OCC[C@H]2N(S(=O)(=O)C2CC2)C1`, the Percent Effect was -14%.
For `Cc1ncsc1CN1C[C@@H](OCC2CC2)[C@H]2OCCC[C@H]21`, the Percent Effect was -4.12%.
On the same count and under the same terms, then `COc1ccc(C2Nc3ccccc3C3=NCCCN32)cc1OC` (stereo not given), with 11.5%.
The same measure, in the same setting: next, `O=C(NC[C@]12COC[C@H]1CN(Cc1nccs1)C2)N1CCCC1`: -4.41%; `CC(C)c1cc(NC(=O)c2ccc(NC3CC3)nc2)[nH]n1`: -1.61%.
For the molecule `O=C(c1cnc(C2CC2)s1)N1CCCC(n2cccn2)C1` (stereo not given), the Percent Effect came to 21%.
On the same count and under the same terms, then `O=C1N(c2ccc(Br)cc2)Cc2nc(=O)[nH]n21`, with 7.62%.
Consider `COc1ccc(C(=O)N(Cc2cnn(C)c2)C(C)C)cc1Br`, for which the Percent Effect is -4.21%.
On the same count and under the same terms, next, `CCCc1cc(C(=O)N(C)Cc2cccc3ncccc23)n(C)n1`: 36.1%; `Cc1nc(CN2C[C@@H]3CN(C(=O)C4CC4)C[C@@H]3C2=O)cs1`: 18.6%; `Cc1ccc(NC(=O)NCCCc2n[nH]c(N)c2C#N)cc1`: 13.3%.
The same measure, in the same setting: then `CS(=O)(=O)NCC(=O)NC1CCc2nccn2C1` (stereo not given), with 2.1%.
On the same count and under the same terms, next, `CCCN(CC(=O)NC)C(=O)c1ccc(-c2ccsc2)nc1C`: 12.1%.
Regarding `Cc1ccc(C(=O)N2CCc3c(CNS(C)(=O)=O)cncc3C2)o1`, the Percent Effect is 4.16%.
As to `Cc1cnn(CCC(=O)N2CCOC(c3nc(C(C)(C)C)n[nH]3)C2)c1` (stereo not given), the Percent Effect was 20.6%.
On the same count and under the same terms, then `COc1cc(C)nc(N2CCN(C(=O)c3ccccc3C)CC2)n1`, with 9.59%; and `COCC1CC2(CCN(C(=O)c3cccn3C)CC2)CN1C(C)C` (stereo not given), with -12.3%; and `Cc1cc(C(=O)N2C[C@@H]3COC[C@]3(c3nnc(C4CC4)o3)C2)on1`, with -5.46%.
The same measure, in the same setting: then `CCOc1nnc(CN2CCC(N(C)Cc3noc(C)n3)C2)s1` (stereo not given), with 11.4%.
Same read-out and setting: then `Cc1cnc(CN(C)C2CCN(CC(=O)Nc3c(C)n[nH]c3C)C2)o1` (stereo not given), with 33.5%; and `CNC(=O)C1CCN(C(=O)CCn2cccn2)CC1`, with 19.3%.
As to `COCCNC(=O)[C@@H]1CC[C@@H]2[C@@H](CCN2Cc2cnn(C)c2)O1`, the Percent Effect was 2.61%.
For the molecule `Cc1cc(C)n(CC2CCCN2C(=O)CCCc2ccccn2)n1` (stereo not given), the Percent Effect was 16.9%.
On the same count and under the same terms, next, `Cc1nccc(-c2cccc(NCC(=O)N3CCNC3=O)c2)n1`: 16.4%; `O=C(c1cnco1)N1CCCC(Cc2cccc3ncccc23)C1` (stereo not given): 17.8%; `O=C(NCC(=O)N1CCCCC1)c1ccc(Cl)cc1I`: 13.7%.
Regarding `Cc1cncc(C2CCCN(C(=O)c3scnc3C)C2)n1` (stereo not given), the Percent Effect is 2.09%.
Take `COC1CCN(C(=O)Cc2csc(-c3ncccn3)n2)CC1`: the Percent Effect is -15.6%.
Consider `CC(C)Cc1noc(CN2CCOC(Cn3cncn3)C2)n1` (stereo not given), for which the Percent Effect amounted to 16.7%.
Consider `Cc1nc(C)n(C2CCCN(C(=O)c3ccccc3C)C2)n1` (stereo not given), for which the Percent Effect turned out to be 12.5%.
The same measure, in the same setting: then `CCCc1ncc(C(=O)N2CCOC(c3nc(C)n[nH]3)C2)s1` (stereo not given), with 11.7%; and `Cc1ccsc1[C@@H]1CCN(C(=O)c2cc3ccccc3[nH]2)C[C@H]1O`, with 12.8%.
